This passage reports activation and Potency results from PubChem BioAssay (NCATS).

Structures are written as SMILES. “And” between values parts separate entries of the source, which are not always exact repeats. Equal values may be shown once. Records with an inconclusive call do not appear. Values without a mark were called inactive. The source made the active and inactive calls. The call rests on the fitted dose curve; in most records, active means well fitted curve in the direction sought with a large enough effect; inconclusive means small, poorly fitted or top-dose-only effect, or another doubt; inactive means no such curve, though single readings can be large; an effect the other way counts as inactive or inconclusive. Non-standard residues stand in square brackets, D forms with d. Residues, ends and D or L forms follow the SMILES beside them. *: point of attachment. Nva = CCC[C@H](N)C(=O)O; Cbz = O=C(OCc1ccccc1)*

Assay [1] concerns the target Cellular tumor antigen p53 (Homo sapiens) (UniProt P04637). Briefly: Primary qHTS for small molecule compounds that upregulate eGFP-tagged delta133p53alpha (in N-terminal) cells. (AID 2060322). Further: nearly all actives have a fitted effect of over 75% in size.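 On activation: cells pre-induced with doxycycline then dosed without doxycycline; 0% = DMSO vehicle and 100% = reference activator.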 The following applies: NCI-H358 eGFP-delta133p53alpha fluorescence, 24 h; activation: stronger effect = higher value. In outline: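 NCI-H358 cells pre-induced 24 h with 10 ng/ml doxycycline for eGFP-delta133p53alpha, plated dox-free and exposed 24 h at 37C to titrated compounds. Fixed, Hoechst-stained; gated GFP peak intensity by laser scanning cytometry, normalized to DMSO (0%) and 57.5 uM 5-azacytidine (100%).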
For orientation: qHTS replaces the single test concentration by a dilution series.

The nature of assay [2]: BET inhibitor-based combinations targeting novel dependencies in MECOM-rearranged (r) AML: OCI-AML3 cell line (AID 2202232). Further: nearly all actives have a fitted effect of over 35% in size. The following applies: CellTiter-Glo luminescence, 48 h; Potency: OCI-AML3 viability; series mostly up to 46 µM. In outline: (§1)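 500 cells/well; 11-pt dose curve; 48 h, standard incubator; CellTiter-Glo luminescence after 15 min RT; DMSO/empty-well normalization; AUC plus Z-AUC (mean-centered within each line).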

Assay [3] in a line: BET inhibitor-based combinations targeting novel dependencies in MECOM-rearranged (r) AML: MV-4-11 cell line (AID 2202233). Further: nearly all actives have a fitted effect of over 45% in size. The following applies: MV-4-11 AML viability, CellTiter-Glo luminescence, 48 h; series mostly up to 46 µM. In outline: (§2)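 Cells were plated at 500 per well and exposed to each drug across an 11-point dose range for 48 hr at standard incubator conditions. Viability was read by CellTiter-Glo luminescence, and activity was expressed as AUC and per-cell-line Z-transformed AUC.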
A general note: In ATP-based viability assays light output follows the ATP content of the culture.

Assay [4] is described as follows: BET inhibitor-based combinations targeting novel dependencies in MECOM-rearranged (r) AML: UCSD-AML1 cell line (AID 2202235). Further: nearly all actives have a fitted effect of over 40% in size. The following applies: UCSD-AML1 AML cells viability, CellTiter-Glo, 48 h; series mostly up to 46 µM. In outline: as §2
Assay [5] in a line: BET inhibitor-based combinations targeting novel dependencies in MECOM-rearranged (r) AML: AML-191 cell line (AID 2202236; further: nearly all actives have a fitted effect of over 35% in size). Conditions: AML-191 viability, CellTiter-Glo luminescence, 48 h; series mostly up to 46 µM. In outline: as §1
Assay [6] can be described thus: BET inhibitor-based combinations targeting novel dependencies in MECOM-rearranged (r) AML: AML-194 cell line (AID 2202237; further: nearly all actives have a fitted effect of over 40% in size). Conditions: AML-194 (MECOM-r AML) viability, CellTiter-Glo, 48 h; series mostly up to 46 µM. Put shortly:
as §1

Assay [7] can be described thus: BET inhibitor-based combinations targeting novel dependencies in MECOM-rearranged (r) AML: HNT-34 cell line (AID 2202234). Further: nearly all actives have a fitted effect of over 35% in size. The following applies: HNT-34 AML viability, CellTiter-Glo luminescence, 48 h; series mostly up to 46 µM. Put shortly: as §2
Potency means the concentration at half of the fitted maximal effect.

Cellular tumor antigen p53 (Homo sapiens), sequence (P04637 whole entry, looked up): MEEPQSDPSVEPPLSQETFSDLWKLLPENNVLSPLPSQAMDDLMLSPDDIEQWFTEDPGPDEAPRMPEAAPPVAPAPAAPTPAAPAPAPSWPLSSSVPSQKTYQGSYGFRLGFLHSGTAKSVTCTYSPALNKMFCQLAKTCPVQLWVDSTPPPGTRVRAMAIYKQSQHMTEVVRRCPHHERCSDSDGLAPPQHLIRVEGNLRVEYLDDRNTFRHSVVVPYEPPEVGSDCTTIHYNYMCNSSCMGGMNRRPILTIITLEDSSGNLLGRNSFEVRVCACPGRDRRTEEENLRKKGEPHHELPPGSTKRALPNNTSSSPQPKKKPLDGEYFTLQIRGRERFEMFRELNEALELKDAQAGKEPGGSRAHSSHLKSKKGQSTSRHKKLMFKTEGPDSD

`NS(=O)(=O)c1ccc(NC2=CC(=O)c3ccccc3C2=O)cc1`: the activation in assay [1] was 4.73%. Also, the Potency in assay [2] was 5.25 µM (active); in assay [3] it was 0.833 µM (active); in assay [5] it was 4.68 µM (active). Further, the Potency result in assay [4] and in assay [6] was “inactive” throughout.

As for `Nc1nc2[nH]cc(CCc3ccc(C(=O)N[C@@H](CCC(=O)O)C(=O)O)cc3)c2c(=O)[nH]1`, the activation in assay [1] was -41.3%. Further, the Potency in assay [2] is 0.662 µM (active); in assay [3] it was 0.372 µM (active); in assay [4], 1.05 µM (active); in assay [5], 0.525 µM (active). Also, the Potency result in assay [7] and in assay [6] was “inactive” throughout.

With `CN[C@H]1CCc2cc(OC)c(OC)c(OC)c2-c2ccc(OC)c(=O)cc21`, the activation in assay [1] is 7.86%. For the same compound, the Potency in assay [2] is 0.0934 µM (active); in assay [3], 0.105 µM (active); in assay [7] it was 0.0833 µM (active); in assay [4], 0.105 µM (active); in assay [5], 0.105 µM (active); in assay [6], 0.105 µM (active).

With `C/C=C/C(=O)N(CC)c1ccccc1C`, the activation in assay [1] is -2.82%. In addition, the Potency result in assay [2], in assay [3], in assay [7], in assay [5] and in assay [6] was “inactive” throughout.

As for `O=C(Nc1nnc(-c2ccco2)o1)c1cc(-c2ccccc2)nc2ccccc12`, the activation in assay [1] was -15%. In addition, the Potency in assay [2] was 14.8 µM (active); in assay [3], 20.9 µM (active); in assay [7] it was 10.5 µM (active); in assay [4], 8.33 µM (active); in assay [5] it was 11.8 µM (active); in assay [6] it was 13.2 µM (active).

In the case of `CCOC(=O)[C@H](CCc1ccccc1)N[C@H]1CS[C@H](c2cccs2)CN(CC(=O)O)C1=O`, the activation in assay [1] is -24.3% and -1.2%. For the same compound, the Potency in assay [2] and in assay [3] was 20.9 µM (active) in each case. Further, the Potency result in assay [4] was “inactive”.

On to `O=C(O)CCC1CCC(c2cc(F)ccc2F)(S(=O)(=O)c2ccc(Cl)cc2)CC1` (stereo not drawn), for which the activation in assay [1] was 33.4%. Besides, the Potency result in assay [2], in assay [3], in assay [7], in assay [4] and in assay [6] was “inactive” throughout.

Regarding `C[C@H]1C[C@@H]2[C@H]([C@@H](O)C[C@@]3(C)[C@H]2CC[C@]3(O)C(=O)CO)[C@@]2(C)C=CC(=O)C=C12`, the activation in assay [1] is 5.86%. Moreover, the Potency entry in assay [2], in assay [3] and in assay [4] was “inactive” throughout. For the same compound, the results for the Potency in assay [5] and in assay [6] were 0.263 µM (active) and 0.209 µM (active), respectively.

Consider `NCC1CCC(C(=O)O)CC1` (stereo not drawn), for which the activation in assay [1] was 20.7%. In addition, the Potency entry in assay [2], in assay [3], in assay [7], in assay [4], in assay [5] and in assay [6] was “inactive” in each case.

On to `CCC[C@@H](C=O)NC(=O)[C@H](CC(C)C)NC(=O)[C@H](CC(C)C)NC(=O)OCc1ccccc1` (Cbz-Leu-Leu-[Nva]-aldehyde), for which the Potency was 5.44 µM (active) in assay [1]; 2.35 µM (active) in assay [2]; 2.95 µM (active) in assay [3]; 2.63 µM (active) in assay [7]; 2.95 µM (active) in assay [5]; 2.63 µM (active) in assay [6].

Take `O=C1C(Cl)=C(NCCN2CCOCC2)C(=O)c2ncccc21`: the Potency was 27.3 µM (active) in assay [1]; 3.72 µM (active) in assay [2]; 2.09 µM (active) in assay [3]; 5.9 µM (active) in assay [7]; 8.33 µM (active) in assay [4]; 7.42 µM (active) in assay [6].

For the compound `NC(=O)c1cnc(N[C@@H]2CCCC[C@@H]2N)nc1Nc1cccc(-n2nccn2)c1`, the Potency was 34.3 µM (active) in assay [1]; 16.6 µM (active) in assay [2]; 3.32 µM (active) in assay [3]; 14.8 µM (active) in assay [7]; 8.33 µM (active) in assay [4]; 16.6 µM (active) in assay [5]. Moreover, in assay [6], the Potency is 18.6 µM (active).

In the case of `C[C@H](NC(=O)[C@@H](O)c1cc(F)cc(F)c1)C(=O)N[C@@H]1C(=O)N(C)c2ccccc2-c2ccccc21`, the activation in assay [1] is 10.4%. For the same compound, the Potency entry in assay [2], in assay [3], in assay [7] and in assay [6] was “inactive” in each case.

Consider `O=C(O)[C@H](Cc1c[nH]c2ccccc12)N1C(=O)c2ccccc2C1=O`, for which, in assay [1], the activation is -29%. The Potency result in assay [2], in assay [3], in assay [7], in assay [5] and in assay [6] was “inactive” each time. The Potency in assay [4] is 3.32 µM (active).

For the compound `Cc1[nH]nc2ccc(-c3cncc(OC[C@@H](N)Cc4ccccc4)c3)cc12`, the Potency in assay [1] was 21.7 µM (active); in assay [2], 1.18 µM (active); in assay [3], 0.132 µM (active); in assay [4], 0.468 µM (active); in assay [5], 0.833 µM (active); in assay [6], 1.18 µM (active).

As to `CCOC(=O)N1c2ccc(C(F)(F)F)cc2[C@@H](N(Cc2cc(C(F)(F)F)cc(C(F)(F)F)c2)C(=O)OC)C[C@H]1CC`, the activation in assay [1] was -8.39%. In addition, the Potency in assay [2] is 4.68 µM (active). Also, the Potency result in assay [7], in assay [4], in assay [5] and in assay [6] was “inactive” throughout.

`CC1=CC(=O)c2ccccc2C1=O`: the activation in assay [1] is 1.69% and -31.8%. The Potency in assay [2] was 18.6 µM (active); in assay [3], 7.42 µM (active); in assay [7] it was 23.5 µM (active); in assay [6], 18.6 µM (active).

With `Cc1ccc(S(=O)(=O)Nc2nc3ccccc3nc2Nc2ccc3nsnc3c2)cc1`, the activation in assay [1] was 6.55%. In addition, the Potency entry in assay [2], in assay [3], in assay [7], in assay [4], in assay [5] and in assay [6] was “inactive” each time.

With `CC1Cc2ccccc2N1NC(=O)c1ccc(Cl)c(S(N)(=O)=O)c1` (stereo not drawn), the activation in assay [1] was -9.21% and -1.28%. Further, the Potency result in assay [2], in assay [3], in assay [7], in assay [4], in assay [5] and in assay [6] was “inactive” each time.
